# In PMC7862700, “An all-to-all approach to the identification of sequence-specific readers for epigenetic DNA modifications on cytosine”:
# Columns and labels:
# Test in all cases: DAPPL (digital affinity profiling via proximity ligation, sequencing); 10 mM Tris-HCl pH 7.5, 50 mM NaCl, 1 mM DTT, 4% glycerol, room temperature, 30 min; GST-TFs on glutathione beads, 16-mer random dsDNA library, 0.1% formaldehyde crosslink after washing; high values mean tight binding
# FEV = target: T1, FEV (Homo sapiens, UniProt Q99581 1-238); settings: protein: recombinant; tags: N-terminal GST; dsDNA, one strand shown
# T1 sequence: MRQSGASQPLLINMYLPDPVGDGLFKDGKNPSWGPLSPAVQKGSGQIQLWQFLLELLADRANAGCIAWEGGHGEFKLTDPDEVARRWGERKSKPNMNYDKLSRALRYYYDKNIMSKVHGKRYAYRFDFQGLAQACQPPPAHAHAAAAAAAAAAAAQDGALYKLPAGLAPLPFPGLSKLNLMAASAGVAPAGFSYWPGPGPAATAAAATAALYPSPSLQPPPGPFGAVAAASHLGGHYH
# How it was run: (§1)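 The binding signal reported is, for every hexamer, its read frequency for a factor over its read frequency for the tag-only sample. Reads came from pools of yeast-expressed, GST-fused human transcription factors on glutathione beads, barcoded with DNA and mixed with that sample, which were incubated with 200 nmole of a random double-stranded 16-mer DNA library in Tris/NaCl/DTT/glycerol buffer at room temperature for 30 min. After washing, the pools were crosslinked with 0.1% formaldehyde, proximity-ligated with BsaI/T4 ligase for 1 h at 37 °C, PCR-amplified and sequenced on an Illumina NextSeq500.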
# ETV5 = ETV5 (Homo sapiens, UniProt P41161 1-510); settings: protein: recombinant; tags: N-terminal GST; dsDNA, one strand shown
# How it was run: as §1
# HSF1 = HSF1 (Homo sapiens, UniProt Q00613 1-529); settings: protein: recombinant; tags: N-terminal GST; chain copies: 3; dsDNA, one strand shown
# How it was run: as §1
# SPIC = target: T2, SPIC (Homo sapiens, UniProt Q8N5J4 1-248); settings: protein: recombinant; tags: N-terminal GST; dsDNA, one strand shown
# T2 sequence: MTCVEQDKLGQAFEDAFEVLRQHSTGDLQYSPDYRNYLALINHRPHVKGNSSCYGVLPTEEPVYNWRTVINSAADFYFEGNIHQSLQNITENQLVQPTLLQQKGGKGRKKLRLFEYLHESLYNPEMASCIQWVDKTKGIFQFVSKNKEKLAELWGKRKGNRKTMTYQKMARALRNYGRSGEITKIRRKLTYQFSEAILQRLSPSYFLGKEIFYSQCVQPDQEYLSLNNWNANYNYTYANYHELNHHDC
# How it was run: as §1
# ELF4 = ELF4 (Homo sapiens, UniProt Q99607 1-663); settings: protein: recombinant; tags: N-terminal GST; dsDNA, one strand shown
# How it was run: as §1
# ELK4 = target: T3, ELK4 (Homo sapiens, UniProt P28324-2 1-405); settings: protein: recombinant; tags: N-terminal GST; dsDNA, one strand shown
# T3 sequence: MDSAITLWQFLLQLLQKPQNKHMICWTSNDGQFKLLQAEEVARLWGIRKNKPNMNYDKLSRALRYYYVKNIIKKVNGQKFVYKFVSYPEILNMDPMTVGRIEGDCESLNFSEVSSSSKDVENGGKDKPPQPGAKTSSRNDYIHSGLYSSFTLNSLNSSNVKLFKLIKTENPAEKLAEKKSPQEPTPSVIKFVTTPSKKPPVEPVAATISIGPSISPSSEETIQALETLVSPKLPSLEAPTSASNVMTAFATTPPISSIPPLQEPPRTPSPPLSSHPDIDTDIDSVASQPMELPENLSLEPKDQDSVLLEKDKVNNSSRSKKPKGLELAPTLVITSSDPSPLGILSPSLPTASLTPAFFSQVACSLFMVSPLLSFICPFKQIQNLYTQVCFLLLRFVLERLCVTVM
# How it was run: as §1
# ETV2 = target: T4, ETV2 (Homo sapiens, UniProt O00321 1-342); settings: protein: recombinant; tags: N-terminal GST; dsDNA, one strand shown
# T4 sequence: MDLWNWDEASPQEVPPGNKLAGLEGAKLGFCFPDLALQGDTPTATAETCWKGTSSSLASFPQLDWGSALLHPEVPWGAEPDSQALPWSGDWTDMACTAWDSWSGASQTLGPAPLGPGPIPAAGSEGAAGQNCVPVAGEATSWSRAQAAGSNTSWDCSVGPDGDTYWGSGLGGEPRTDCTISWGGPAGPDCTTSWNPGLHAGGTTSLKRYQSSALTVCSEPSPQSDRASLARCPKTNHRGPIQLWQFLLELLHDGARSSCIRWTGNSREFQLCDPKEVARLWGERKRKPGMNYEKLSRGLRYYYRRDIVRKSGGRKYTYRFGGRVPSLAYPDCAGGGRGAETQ
# How it was run: as §1
# ELF3 = target: T5, ELF3 (Homo sapiens, UniProt P78545 1-371); settings: protein: recombinant; tags: N-terminal GST; dsDNA, one strand shown
# T5 sequence: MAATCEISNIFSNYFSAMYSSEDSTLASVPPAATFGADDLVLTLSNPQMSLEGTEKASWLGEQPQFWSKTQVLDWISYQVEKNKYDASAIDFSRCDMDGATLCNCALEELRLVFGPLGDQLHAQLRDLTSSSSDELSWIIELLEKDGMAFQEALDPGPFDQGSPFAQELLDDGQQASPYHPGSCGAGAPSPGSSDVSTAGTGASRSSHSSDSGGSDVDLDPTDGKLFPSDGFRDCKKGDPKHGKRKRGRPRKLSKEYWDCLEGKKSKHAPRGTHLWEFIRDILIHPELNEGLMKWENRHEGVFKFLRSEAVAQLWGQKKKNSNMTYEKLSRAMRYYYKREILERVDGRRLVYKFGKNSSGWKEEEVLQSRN
# How it was run: as §1
# CRX = CRX (Homo sapiens, UniProt O43186 1-299); settings: protein: recombinant; tags: N-terminal GST; dsDNA, one strand shown
# How it was run: as §1
# ETV1 = ETV1 (Homo sapiens, UniProt P50549 1-477); settings: protein: recombinant; tags: N-terminal GST; dsDNA, one strand shown
# How it was run: as §1
# Chain of CRX (O43186 whole entry): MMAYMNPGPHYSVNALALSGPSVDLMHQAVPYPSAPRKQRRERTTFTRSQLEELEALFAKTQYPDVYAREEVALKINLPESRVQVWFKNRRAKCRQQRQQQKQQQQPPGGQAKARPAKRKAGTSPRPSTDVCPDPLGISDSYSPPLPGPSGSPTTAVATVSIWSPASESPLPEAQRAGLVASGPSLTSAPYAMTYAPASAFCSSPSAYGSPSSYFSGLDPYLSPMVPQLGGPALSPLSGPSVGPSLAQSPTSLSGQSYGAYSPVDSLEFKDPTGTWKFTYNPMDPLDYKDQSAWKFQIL
# Chain of ETV5 (P41161 whole entry): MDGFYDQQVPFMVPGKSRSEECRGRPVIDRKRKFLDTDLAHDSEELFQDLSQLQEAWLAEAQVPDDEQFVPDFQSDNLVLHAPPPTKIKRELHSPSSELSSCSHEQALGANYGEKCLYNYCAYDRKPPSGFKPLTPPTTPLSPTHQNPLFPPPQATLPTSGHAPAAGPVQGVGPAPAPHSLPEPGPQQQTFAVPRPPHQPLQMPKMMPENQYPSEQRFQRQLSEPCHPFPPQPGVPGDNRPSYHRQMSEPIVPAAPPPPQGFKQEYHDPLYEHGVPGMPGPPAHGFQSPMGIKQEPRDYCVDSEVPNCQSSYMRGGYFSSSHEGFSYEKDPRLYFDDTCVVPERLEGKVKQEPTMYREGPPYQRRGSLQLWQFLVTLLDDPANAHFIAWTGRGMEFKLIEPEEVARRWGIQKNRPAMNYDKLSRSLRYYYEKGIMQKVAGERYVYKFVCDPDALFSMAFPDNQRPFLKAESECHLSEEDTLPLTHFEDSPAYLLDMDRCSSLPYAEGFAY
# Chain of HSF1 (Q00613 whole entry): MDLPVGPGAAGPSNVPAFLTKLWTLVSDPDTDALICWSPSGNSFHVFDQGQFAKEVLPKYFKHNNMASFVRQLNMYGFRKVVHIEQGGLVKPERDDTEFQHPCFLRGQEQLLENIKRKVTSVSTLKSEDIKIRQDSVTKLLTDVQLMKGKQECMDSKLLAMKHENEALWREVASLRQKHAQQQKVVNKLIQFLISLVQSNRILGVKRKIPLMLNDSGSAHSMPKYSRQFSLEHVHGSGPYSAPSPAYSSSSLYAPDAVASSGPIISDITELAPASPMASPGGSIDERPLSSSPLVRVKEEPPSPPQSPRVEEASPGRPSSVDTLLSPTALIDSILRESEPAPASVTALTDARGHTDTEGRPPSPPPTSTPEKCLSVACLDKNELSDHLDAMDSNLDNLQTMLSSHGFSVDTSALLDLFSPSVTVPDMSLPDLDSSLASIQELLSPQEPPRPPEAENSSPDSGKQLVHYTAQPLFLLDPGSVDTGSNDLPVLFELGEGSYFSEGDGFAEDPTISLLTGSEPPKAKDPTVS
# Chain of ETV1 (P50549 whole entry): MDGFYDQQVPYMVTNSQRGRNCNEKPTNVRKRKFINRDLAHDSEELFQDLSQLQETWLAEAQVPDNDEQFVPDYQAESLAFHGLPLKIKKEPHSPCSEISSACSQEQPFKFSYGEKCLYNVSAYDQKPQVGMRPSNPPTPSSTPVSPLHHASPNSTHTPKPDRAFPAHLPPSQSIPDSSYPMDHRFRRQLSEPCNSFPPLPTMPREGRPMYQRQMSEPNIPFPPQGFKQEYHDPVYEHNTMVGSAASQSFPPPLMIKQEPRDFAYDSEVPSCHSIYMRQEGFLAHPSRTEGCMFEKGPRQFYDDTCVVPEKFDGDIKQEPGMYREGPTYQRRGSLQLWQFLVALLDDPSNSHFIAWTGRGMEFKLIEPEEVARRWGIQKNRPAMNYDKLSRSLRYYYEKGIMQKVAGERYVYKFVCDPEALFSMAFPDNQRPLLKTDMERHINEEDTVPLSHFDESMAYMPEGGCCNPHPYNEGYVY
# Chain of ELF4 (Q99607 whole entry): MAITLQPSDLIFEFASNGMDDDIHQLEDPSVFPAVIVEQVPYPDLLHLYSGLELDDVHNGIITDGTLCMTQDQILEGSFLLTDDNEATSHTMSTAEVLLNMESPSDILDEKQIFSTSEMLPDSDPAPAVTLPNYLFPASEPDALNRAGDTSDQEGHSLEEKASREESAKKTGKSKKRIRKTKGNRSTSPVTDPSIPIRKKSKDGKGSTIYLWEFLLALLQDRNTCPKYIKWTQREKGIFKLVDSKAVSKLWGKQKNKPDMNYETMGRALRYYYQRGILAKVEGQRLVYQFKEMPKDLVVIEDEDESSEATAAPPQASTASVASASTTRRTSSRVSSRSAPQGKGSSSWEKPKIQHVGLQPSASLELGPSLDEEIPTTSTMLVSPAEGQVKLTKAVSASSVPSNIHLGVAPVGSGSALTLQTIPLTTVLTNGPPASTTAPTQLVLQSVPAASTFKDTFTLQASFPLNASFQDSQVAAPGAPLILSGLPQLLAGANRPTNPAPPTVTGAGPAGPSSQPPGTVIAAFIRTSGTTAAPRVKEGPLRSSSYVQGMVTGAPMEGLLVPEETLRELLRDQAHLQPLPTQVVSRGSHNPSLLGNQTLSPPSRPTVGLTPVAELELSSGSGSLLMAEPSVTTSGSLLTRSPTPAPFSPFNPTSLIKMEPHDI
sequence,measurement,setting,value
TTTTTT,binding signal,FEV,"1.17 fold enrichment (6-mer frequency, TF over GST control)"
same,binding signal,ETV5,"1.23 fold enrichment (6-mer frequency, TF over GST control)"
same,binding signal,HSF1,"1.23 fold enrichment (6-mer frequency, TF over GST control)"
same,binding signal,SPIC,"1.3 fold enrichment (6-mer frequency, TF over GST control)"
same,binding signal,ELF4,"1.19 fold enrichment (6-mer frequency, TF over GST control)"
same,binding signal,ELK4,"1.17 fold enrichment (6-mer frequency, TF over GST control)"
same,binding signal,ETV2,"1.4 fold enrichment (6-mer frequency, TF over GST control)"
same,binding signal,ELF3,"1.33 fold enrichment (6-mer frequency, TF over GST control)"
same,binding signal,CRX,"1.24 fold enrichment (6-mer frequency, TF over GST control)"
same,binding signal,ETV1,"1.36 fold enrichment (6-mer frequency, TF over GST control)"
